From PubChem BioAssay AID1159580 (chemical genetic matrix, 2015)
Where “and” joins values, the source holds several entries; their conditions need not be identical. Identical values can stand only once. About 2,000 (36%) of roughly 5,500 compounds were called active. Roughly 18% stayed inconclusive and do not appear here. No stated cut-off is given here; in the data, active means normalized growth mostly below about 0.91 (no sharp cut-off); inconclusive means no clear call, values can overlap the other calls; inactive means mostly above about 0.92. The list shows a part of the results.

Assay: chemical genetic growth profiling, strain panel (AID 1159580);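 further: tested at 20 µM; growth read once vehicle control cultures reached saturation at 30 °C; 1 = growth at the plate median or of vehicle wells; lower values mean less growth of the strain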
Details: S. cerevisiae deletion strains, growth OD

Measured: normalized growth

COC(=O)C[C@H]1C(C)(C)C(=O)[C@@H]2CC3=C4CC(=O)O[C@@H](c5ccoc5)[C@]4(C)CCC3[C@@]1(C)C2=O (stereo not given in full)
inactive: locus YAL021C, strain ccr4, hits give low values 0.972 | locus YAL026C, strain drs2, hits give low values 0.983 | locus YAL030W, strain snc1, hits give low values 1 | locus YBL061C, strain skt5, hits give low values 0.997 | locus YBR009C, strain hhf1, hits give low values 0.987 | locus YBR021W, strain FUR4, hits give low values 0.986 | locus YBR023C, strain chs3, hits give low values 1 | locus YBR171W, strain sec66, hits give low values 0.992 | locus YBR229C, strain ROT2, hits give low values 1 | locus YBR231C, strain swc5, hits give low values 1.01 | locus YBR279W, strain paf1, hits give low values 0.993 | locus YCL011C, strain gbp2, hits give low values 1 | locus YCL016C, strain dcc1, hits give low values 0.996 | locus YCL029C, strain bik1, hits give low values 0.998 | locus YCL061C, strain MRC1, hits give low values 0.988 | locus YCL069W, strain vba3, hits give low values 0.987 | locus YCR088W, strain abp1, hits give low values 0.988 | locus YDL005C, strain med2, hits give low values 0.975 | locus YDL035C, strain GPR1, hits give low values 1.01 | locus YDL040C, strain nat1, hits give low values 0.995 | locus YDL074C, strain BRE1, hits give low values 1.02 | locus YDL101C, strain DUN1, hits give low values 1.01 | locus YDL134C, strain PPH21, hits give low values 1.01 | locus YDL185W, strain tfp1, hits give low values 1.02 | locus YDL192W, strain arf1, hits give low values 1.01 | locus YDR001C, strain nth1, hits give low values 0.982 | locus YDR069C, strain doa4, hits give low values 0.982 | locus YDR101C, strain arx1, hits give low values 0.993 | locus YDR137W, strain rgp1, hits give low values 0.867 | locus YDR159W, strain sac3, hits give low values 0.999 | locus YDR162C, strain NBP2, hits give low values 1 | locus YDR195W, strain ref2 0.972 | locus YDR297W, strain sur2, hits give low values 0.996 | locus YDR318W, strain mcm21, hits give low values 1.01 | locus YDR334W, strain swr1, hits give low values 0.986 | locus YDR335W, strain msn5, hits give low values 0.985 | locus YDR388W, hits give low values 1.01 | locus YDR392W, strain spt3, hits give low values 0.989 | locus YDR502C, strain sam2, hits give low values 1 | locus YEL003W, strain gim4, hits give low values 0.996 | locus YEL037C, strain rad23, hits give low values 0.985 | locus YEL061C, strain CIN8 (second series), hits give low values 0.985 | locus YEL061C, strain CIN8, hits give low values 1 | locus YER015W, strain faa2, hits give low values 1 | locus YER016W, strain bim1, hits give low values 0.996 | locus YER110C, hits give low values 1.01 | locus YER111C, strain swi4, hits give low values 0.985 | locus YER155C, strain BEM2 (second series), hits give low values 1 | locus YER155C, strain BEM2, hits give low values 0.997 | locus YER167W, strain BCK2, hits give low values 1 | locus YFR010W, strain ubp6, hits give low values 0.978 | locus YGL078C, strain dbp3, hits give low values 1.02 | locus YGL086W, strain mad1, hits give low values 0.982 | locus YGL167C, strain pmr1, hits give low values 0.995 | locus YGL173C, strain kem1, hits give low values 0.994 | locus YGL227W, strain vid30, hits give low values 1 | locus YGL240W, strain doc1, hits give low values 1.02 | locus YGL248W, strain PDE1, hits give low values 1.01 | locus YGL253W, strain hxk2, hits give low values 0.995 | locus YGR078C, strain PAC10, hits give low values 1.01 | locus YGR135W, strain pre9, hits give low values 1.02 | locus YGR229C, strain SMI1, hits give low values 1.01 | locus YGR252W, strain gcn5, hits give low values 1.03 | locus YHR013C, strain ard1, hits give low values 0.977 | locus YHR027C, strain rpn1, hits give low values 0.974 | locus YHR030C, strain SLT2, hits give low values 1.01 and 0.964 | locus YHR079C, strain IRE1 (second series), hits give low values 1 | locus YHR079C, strain IRE1, hits give low values 0.976 | locus YHR094C, strain hxt1, hits give low values 1.01 | locus YHR129C, strain ARP1, hits give low values 0.999 | locus YHR142W, strain chs7, hits give low values 0.996 | locus YHR200W, strain rpn10, hits give low values 1 | locus YIL066C, strain RNR3, hits give low values 1.01 | locus YIL073C, strain SPO22, hits give low values 1.06 | locus YIL125W, strain kgd1, hits give low values 1.01 | locus YIR030C, strain dcg1, hits give low values 1.01 | locus YJL092W, strain hpr5, hits give low values 0.993 | locus YJL095W, strain BCK1 (second series), hits give low values 0.992 | locus YJL095W, strain BCK1, hits give low values 1.02 and 0.974 | locus YJL115W, strain asf1, hits give low values 0.978 | locus YJL129C, strain trk1, hits give low values 0.971 | locus YJL134W, strain LCB3, hits give low values 1.01 | locus YJL154C, strain vps35, hits give low values 0.983 | locus YJL164C, strain tpk1, hits give low values 1 | locus YJL166W, strain qcr8, hits give low values 1.01 | locus YJL168C, strain set2, hits give low values 1.01 | locus YJL187C, strain SWE1 (second series), hits give low values 1.02 | locus YJL187C, strain SWE1, hits give low values 0.991 | locus YJR066W, strain TOR1, hits give low values 0.918 | locus YKL009W, strain mrt4, hits give low values 0.999 | locus YKL068W, hits give low values 1.01 | locus YKL085W, strain MDH1 (second series), hits give low values 0.995 | locus YKL085W, strain MDH1, hits give low values 0.995 | locus YKL160W, strain elf1, hits give low values 0.996 | locus YKL190W, strain CNB1, hits give low values 1.01 | locus YKR001C, strain vps1, hits give low values 1.02 | locus YKR026C, strain gcn3, hits give low values 0.994 | locus YKR091W, strain srl3, hits give low values 0.992 | locus YLL001W, strain dnm1, hits give low values 0.983 | locus YLL026W, hits give low values 0.991 | locus YLL041C, strain sdh2, hits give low values 0.991 | locus YLR027C, strain aat2, hits give low values 0.998 | locus YLR039C, strain RIC1, hits give low values 0.988 | locus YLR058C, strain SHM2, hits give low values 1 | locus YLR102C, strain apc9, hits give low values 1.01 | locus YLR113W, strain HOG1, hits give low values 1.01 | locus YLR221C, strain rsa3, hits give low values 0.998 | locus YLR258W, strain gsy2, hits give low values 0.988 | locus YLR262C, strain YPT6 (second series), hits give low values 0.912 | locus YLR268W, strain sec22, hits give low values 1 | locus YLR320W, strain mms22, hits give low values 1.01 | locus YLR330W, strain CHS5, hits give low values 1 | locus YLR342W, strain FKS1, hits give low values 0.998 | locus YLR357W, strain rsc2, hits give low values 1.01 | locus YLR370C, strain arc18, hits give low values 0.988 | locus YLR371W, strain rom2, hits give low values 1.01 | locus YLR384C, strain iki3, hits give low values 0.993 | locus YLR418C, strain cdc73, hits give low values 1.03 | locus YML016C, strain PPZ1, hits give low values 0.998 | locus YML032C, strain rad52, hits give low values 0.997 | locus YML120C, strain ndi1, hits give low values 0.995 | locus YML124C, strain tub3, hits give low values 1.01 | locus YMR058W, strain fet3, hits give low values 0.981 | locus YMR078C, strain ctf18, hits give low values 1.02 | locus YMR125W, strain sto1, hits give low values 0.982 | locus YMR129W, hits give low values 0.998 | locus YMR205C, strain PFK2, hits give low values 0.988 | locus YMR223W, strain ubp8, hits give low values 0.999 | locus YMR231W, strain pep5, hits give low values 0.98 | locus YMR307W, strain GAS1, hits give low values 0.96 | locus YNL067W, strain RPL9B, hits give low values 1.02 | locus YNL071W, strain lat1, hits give low values 0.989 | locus YNL183C, strain NPR1, hits give low values 0.963 | locus YNL209W, strain ssb2, hits give low values 0.996 | locus YNL233W, strain BNI4, hits give low values 1.03 | locus YNL248C, strain rpa49, hits give low values 0.982 | locus YNL250W, strain rad50, hits give low values 0.998 | locus YNL271C, strain bni1, hits give low values 1.01 | locus YNL298W, strain CLA4, hits give low values 1.03 | locus YNL307C, strain MCK1, hits give low values 1.01 | locus YNL322C, strain KRE1 (second series), hits give low values 0.996 | locus YNR049C, strain mso1, hits give low values 0.987 | locus YNR052C, strain pop2, hits give low values 1.01 | locus YOL012C, strain htz1 0.887 | locus YOL147C, strain pex11, hits give low values 1.01 | locus YOR001W, strain rrp6, hits give low values 0.985 | locus YOR061W, strain CKA2, hits give low values 1 | locus YOR069W, strain VPS5, hits give low values 1 | locus YOR070C, strain gyp1, hits give low values 0.991 | locus YOR080W, strain dia2, hits give low values 0.995 | locus YOR083W, strain WHI5, hits give low values 0.996 | locus YOR106W, strain vam3, hits give low values 0.991 | locus YOR136W, strain idh2, hits give low values 1.01 | locus YOR144C, strain elg1, hits give low values 1 | locus YOR184W, strain ser1, hits give low values 1 | locus YOR231W, strain MKK1, hits give low values 0.979 | locus YOR265W, strain rbl2, hits give low values 0.987 | locus YOR270C, strain vph1, hits give low values 0.941 | locus YOR290C, strain snf2, hits give low values 1 | locus YOR316C, strain cot1, hits give low values 1.01 | locus YPL051W, strain arl3, hits give low values 0.992 | locus YPL078C, strain atp4, hits give low values 0.987 | locus YPL106C, strain sse1, hits give low values 1.04 | locus YPL240C, strain hsp82, hits give low values 0.998 | locus YPL256C, strain CLN2, hits give low values 0.97 | locus YPR119W, strain clb2, hits give low values 1.01 | locus YPR141C, strain kar3, hits give low values 1.01 | locus YPR163C, strain tif3, hits give low values 1.01 | locus YPR167C, strain met16, hits give low values 1.01 | strain wtn01, hits give low values 0.981
